Laboratory results reported in the supplement of paper PMC10849652.
The full data set covers some 7,900 targets. This sample favours those with a hit. About 0.6% of all pairs of compound and target were hits.

Assays:
Assay in all cases: log2 fold change, soluble protein after heating vs DMSO (PISA); higher = thermal stabilisation; K562 cells, 10 uM, 30 min; active = over 0.2 and 3.5 SD of the protein, either way, in both replicates (recomputed)
[1] = compound: Cc1ccc(NC(=O)c2ccc(CN3CC[C@H](N(C)C)C3)c(C(F)(F)F)c2)cc1Nc1nccc(-c2cncnc2)n1 [bafetinib]
In short: (§1)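 Soluble protein was defined as the supernatant after 21,000xg for 90 min. It came from K562 cells at 2×10^6 cells/mL given 10 μM compound for 30 min, heated in aliquots for 3 min across 48°C-58°C, pooled, and extracted in PBS with 0.5% NP-40 at 4°C, and was quantified by TMTpro 16plex LC-MS/MS with equalised channel sums. Thermal stability against control samples, from duplicates, is reported as log2 fold change.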

[2] = compound: Cc1cccc(CC(=O)N2CCc3c2ccc(-c2cn(C)c4ncnc(N)c24)c3F)n1
In short: as §1

[3] = compound: Cc1cn(-c2cc(NC(=O)c3ccc(C)c(Nc4nccc(-c5cccnc5)n4)c3)cc(C(F)(F)F)c2)cn1 [nilotinib]
In short: as §1

[4] = compound: Cc1nc(Nc2n[nH]c3c2CN(C(=O)N[C@H](CN(C)C)c2ccccc2)C3(C)C)c2sccc2n1
In short: as §1

[5] = compound: Cc1nc(Nc2ncc(C(=O)Nc3c(C)cccc3Cl)s2)cc(N2CCN(CCO)CC2)n1 [dasatinib]
In short: as §1

[6] = compound: Cc1ncc(-c2ccnc(Nc3ccc(S(C)(=O)=O)cc3)n2)n1C(C)C
In short: as §1

[7] = compound: Cn1cc(-c2ccc3c(c2)CCN3C(=O)Cc2cccc(C(F)(F)F)c2)c2c(N)ncnc21
In short: as §1

[8] = compound: Cn1cc(-c2ccc3nnc(C(F)(F)c4ccc5ncccc5c4)n3n2)cn1
In short: as §1

[9] = compound: Cn1cncc1[C@@](N)(c1ccc(Cl)cc1)c1ccc2c(c1)c(-c1cccc(Cl)c1)cc(=O)n2C [tipifarnib]
In short: as §1

[10] = compound: FC(F)(F)c1ccc(/C=C/c2nc(COc3ccc(CCCCn4ccnn4)cc3)co2)cc1 [mubritinib]
In short: as §1

[11] = compound: NC(=O)Nc1cc(-c2cccc(F)c2)sc1C(=O)N[C@H]1CCCNC1
In short: as §1

[12] = compound: NC(=O)c1cnc(N[C@@H]2CCCC[C@@H]2N)nc1Nc1cccc(-n2nccn2)c1
In short: as §1

[13] = compound: NC1(c2ccc(-c3nc4ccn5c(=O)[nH]nc5c4cc3-c3ccccc3)cc2)CCC1
In short: as §1

[14] = compound: NCC(=O)Nc1ccc(-n2nc(C(F)(F)F)cc2-c2ccc3c(ccc4ccccc43)c2)cc1
In short: as §1

[15] = compound: Nc1ccccc1NC(=O)c1ccc(CNC(=O)OCc2cccnc2)cc1 [entinostat]
In short: as §1

[16] = compound: O=C(CCCCCCC(=O)Nc1ccccc1)NO [vorinostat]
In short: as §1

[17] = compound: O=C(CCCCCCNC(=O)c1cnc(N(c2ccccc2)c2ccccc2Cl)nc1)NO [citarinostat]
In short: as §1

[18] = compound: O=C(O)c1ccc2c(c1)nc(Nc1cccc(Cl)c1)c1ccncc12 [silmitasertib]
In short: as §1

[19] = compound: O=C1NC(=O)C(c2cnc3ccccn23)=C1c1cn2c3c(cc(F)cc13)CN(C(=O)N1CCCCC1)CC2
In short: as §1

[20] = compound: c1cc(OCCN2CCCCC2)cc(-c2n[nH]c3ccc(-c4nnc[nH]4)cc23)c1
In short: as §1

Measured: log2 fold change

DDOST (UniProt P39656)
Sequence of UniProt P39656 (P39656 whole entry, looked up): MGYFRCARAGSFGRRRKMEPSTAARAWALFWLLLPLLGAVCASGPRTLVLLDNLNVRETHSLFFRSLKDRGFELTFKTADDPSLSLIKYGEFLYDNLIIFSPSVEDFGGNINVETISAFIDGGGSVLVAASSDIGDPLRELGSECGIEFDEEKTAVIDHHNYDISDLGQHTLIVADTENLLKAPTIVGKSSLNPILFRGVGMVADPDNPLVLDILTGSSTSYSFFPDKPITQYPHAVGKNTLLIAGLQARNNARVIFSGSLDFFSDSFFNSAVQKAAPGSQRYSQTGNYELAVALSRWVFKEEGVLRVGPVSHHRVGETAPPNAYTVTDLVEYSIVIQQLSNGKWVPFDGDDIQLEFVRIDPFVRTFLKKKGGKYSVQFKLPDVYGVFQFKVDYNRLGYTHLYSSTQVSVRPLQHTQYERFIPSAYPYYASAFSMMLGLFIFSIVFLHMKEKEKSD
inactive: [1] -0.035 | [2] -0.001 | [3] -0.005 | [4] 0.033 | [5] 0.016 | [6] -0.039 | [7] -0.04 | [8] 0 | [9] 0.047 | [10] -0.022 | [11] 0.003 | [12] -0.013 | [13] -0.057 | [14] 0.014 | [15] 0.007 | [16] -0.036 | [17] 0.017 | [18] 0.05 | [19] -0.017 | [20] -0.116

DIAPH1 (UniProt O60610)
inactive: [1] 0.088 | [2] 0.057 | [3] -0.011 | [4] -0.197 | [5] -0.055 | [6] 0.077 | [7] -0.083 | [8] -0.035 | [9] -0.077 | [10] 0.039 | [11] -0.156 | [12] -0.085 | [13] -0.067 | [14] -0.064 | [15] 0.024 | [16] 0.066 | [17] 0.056 | [18] 0.115 | [19] 0.178 | [20] -0.046

CYP51A1 (UniProt Q16850)
Sequence of UniProt Q16850 (Q16850 whole entry, looked up): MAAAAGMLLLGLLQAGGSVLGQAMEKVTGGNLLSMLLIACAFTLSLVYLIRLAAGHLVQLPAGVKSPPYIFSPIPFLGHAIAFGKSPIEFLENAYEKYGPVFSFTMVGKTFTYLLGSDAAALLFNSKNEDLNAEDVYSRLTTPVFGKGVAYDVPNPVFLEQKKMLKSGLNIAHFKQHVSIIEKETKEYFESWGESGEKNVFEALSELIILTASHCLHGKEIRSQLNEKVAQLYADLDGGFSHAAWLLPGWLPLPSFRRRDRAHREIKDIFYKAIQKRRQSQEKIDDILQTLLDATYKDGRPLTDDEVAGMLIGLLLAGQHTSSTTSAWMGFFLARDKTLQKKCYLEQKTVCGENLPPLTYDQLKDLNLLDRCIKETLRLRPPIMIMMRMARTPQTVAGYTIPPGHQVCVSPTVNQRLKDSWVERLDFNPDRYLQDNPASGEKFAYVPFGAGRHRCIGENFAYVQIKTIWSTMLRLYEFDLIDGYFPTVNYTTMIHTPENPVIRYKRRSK
active: [9] 1.27 | [19] 0.964
inactive: [1] 0.02 | [2] -0.019 | [3] 0.156 | [4] -0.03 | [5] 0.092 | [6] -0.016 | [7] -0.016 | [8] -0.143 | [10] 0.047 | [11] -0.018 | [12] -0.004 | [13] 0.024 | [14] -0.033 | [15] -0.045 | [16] 0.119 | [17] 0.006 | [18] 0.001 | [20] -0.112

DHX40 (UniProt Q8IX18)
Sequence of UniProt Q8IX18 (Q8IX18 whole entry, looked up): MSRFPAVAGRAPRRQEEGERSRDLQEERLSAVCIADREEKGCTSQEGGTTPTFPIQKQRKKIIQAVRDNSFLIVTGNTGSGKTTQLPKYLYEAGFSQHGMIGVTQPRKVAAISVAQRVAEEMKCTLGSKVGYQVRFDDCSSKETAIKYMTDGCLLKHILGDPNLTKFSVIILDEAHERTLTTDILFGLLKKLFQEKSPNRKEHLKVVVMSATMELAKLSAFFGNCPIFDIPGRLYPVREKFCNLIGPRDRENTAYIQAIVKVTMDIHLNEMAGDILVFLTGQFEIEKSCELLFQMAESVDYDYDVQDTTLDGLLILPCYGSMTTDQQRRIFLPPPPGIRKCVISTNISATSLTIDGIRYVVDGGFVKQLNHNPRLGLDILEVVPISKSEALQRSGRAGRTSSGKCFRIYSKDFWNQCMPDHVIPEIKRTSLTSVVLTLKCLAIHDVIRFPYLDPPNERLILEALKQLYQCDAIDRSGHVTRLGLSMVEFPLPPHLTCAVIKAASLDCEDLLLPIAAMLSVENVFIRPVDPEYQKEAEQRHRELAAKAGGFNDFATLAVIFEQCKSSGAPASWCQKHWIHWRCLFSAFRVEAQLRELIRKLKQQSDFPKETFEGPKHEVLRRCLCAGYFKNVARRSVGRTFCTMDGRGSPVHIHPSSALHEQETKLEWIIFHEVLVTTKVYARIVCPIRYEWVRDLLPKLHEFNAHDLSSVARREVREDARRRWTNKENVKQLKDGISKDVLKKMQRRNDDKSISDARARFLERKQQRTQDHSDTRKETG
inactive: [1] -0.033 | [2] 0.038 | [3] -0.052 | [5] -0.229 | [6] 0.118 | [7] 0.103 | [8] 0.035 | [9] 0.017 | [10] 0.084 | [11] -0.093 | [12] -0.036 | [13] -0.157 | [14] -0.042 | [15] -0.004 | [16] -0.097 | [17] 0.081 | [18] -0.027 | [19] -0.116 | [20] -0.04
active: [4] -0.289

ERCC2 (UniProt P18074)
inactive: [1] 0.094 | [2] 0.061 | [3] -0.014 | [4] -0.175 | [5] -0.185 | [6] -0.022 | [7] 0.05 | [8] 0.01 | [9] -0.062 | [10] 0.114 | [11] -0.015 | [12] -0.011 | [13] -0.109 | [14] 0.004 | [15] 0.014 | [16] 0.045 | [17] 0.103 | [18] -0.052 | [19] -0.092 | [20] -0.039

ELOC (UniProt Q15369)
inactive: [1] 0.003 | [2] 0.014 | [3] -0.028 | [4] 0.013 | [5] 0.032 | [6] -0.003 | [7] 0.116 | [8] 0.049 | [9] -0.027 | [10] 0.005 | [11] -0.008 | [12] -0.011 | [13] -0.015 | [14] -0.008 | [15] 0.024 | [16] 0.024 | [17] 0.036 | [18] -0.007 | [19] -0.107 | [20] -0.053

DPH5 isoform 5 (UniProt Q9H2P9)
active: [5] 0.253
inactive: [1] 0.025 | [2] 0.037 | [3] 0.013 | [4] -0.023 | [6] 0.003 | [7] 0.085 | [8] 0.006 | [9] -0.121 | [10] 0.049 | [11] -0.036 | [12] -0.005 | [13] 0.209 | [14] -0.003 | [15] -0.018 | [16] -0.009 | [17] 0.017 | [18] -0.008 | [19] 0.109 | [20] 0.038

CTSB (UniProt P07858)
active: [1] -0.842 | [13] -0.283
inactive: [2] -0.038 | [3] 0.001 | [4] -0.028 | [5] -0.008 | [6] -0.029 | [7] 0.014 | [8] 0.033 | [9] 0.008 | [10] -0.007 | [11] -0.013 | [12] -0.043 | [14] 0.005 | [15] -0.047 | [16] 0.016 | [17] -0.015 | [18] 0.002 | [19] -0.067 | [20] -0.07

EDC3 (UniProt Q96F86)
Sequence of UniProt Q96F86 (Q96F86 whole entry, looked up): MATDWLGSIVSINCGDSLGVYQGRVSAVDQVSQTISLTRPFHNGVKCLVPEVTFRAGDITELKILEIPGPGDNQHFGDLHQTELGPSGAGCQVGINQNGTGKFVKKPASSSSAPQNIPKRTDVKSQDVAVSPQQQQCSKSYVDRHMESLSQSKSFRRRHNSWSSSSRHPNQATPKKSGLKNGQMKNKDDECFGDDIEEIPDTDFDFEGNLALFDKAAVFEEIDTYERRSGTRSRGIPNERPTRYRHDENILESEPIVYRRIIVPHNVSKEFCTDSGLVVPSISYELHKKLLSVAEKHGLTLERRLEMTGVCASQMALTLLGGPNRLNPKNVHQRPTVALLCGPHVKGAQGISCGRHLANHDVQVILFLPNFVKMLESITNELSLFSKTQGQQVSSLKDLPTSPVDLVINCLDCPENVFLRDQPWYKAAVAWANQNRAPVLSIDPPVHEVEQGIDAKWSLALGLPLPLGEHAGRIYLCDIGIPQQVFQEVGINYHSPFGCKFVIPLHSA
inactive: [1] -0.022 | [2] -0.013 | [3] -0.142 | [4] -0.127 | [5] -0.006 | [6] -0.151 | [7] -0.019 | [8] -0.006 | [9] -0.035 | [10] 0 | [11] -0.162 | [12] -0.229 | [13] -0.119 | [14] -0.075 | [15] 0.07 | [16] 0.154 | [17] 0.042 | [18] -0.047 | [19] -0.068 | [20] -0.152

CUEDC2 (UniProt Q9H467)
inactive: [1] -0.072 | [2] 0.003 | [3] -0.006 | [4] -0.045 | [5] 0.049 | [6] -0.055 | [7] 0.02 | [8] -0.009 | [9] 0.028 | [10] 0.042 | [11] 0 | [12] -0.105 | [13] -0.043 | [14] -0.056 | [15] -0.009 | [16] -0.039 | [17] 0.096 | [18] 0.008 | [19] -0.055 | [20] 0.002

CYFIP1 (UniProt Q7L576)
Sequence of UniProt Q7L576 (Q7L576 whole entry, looked up): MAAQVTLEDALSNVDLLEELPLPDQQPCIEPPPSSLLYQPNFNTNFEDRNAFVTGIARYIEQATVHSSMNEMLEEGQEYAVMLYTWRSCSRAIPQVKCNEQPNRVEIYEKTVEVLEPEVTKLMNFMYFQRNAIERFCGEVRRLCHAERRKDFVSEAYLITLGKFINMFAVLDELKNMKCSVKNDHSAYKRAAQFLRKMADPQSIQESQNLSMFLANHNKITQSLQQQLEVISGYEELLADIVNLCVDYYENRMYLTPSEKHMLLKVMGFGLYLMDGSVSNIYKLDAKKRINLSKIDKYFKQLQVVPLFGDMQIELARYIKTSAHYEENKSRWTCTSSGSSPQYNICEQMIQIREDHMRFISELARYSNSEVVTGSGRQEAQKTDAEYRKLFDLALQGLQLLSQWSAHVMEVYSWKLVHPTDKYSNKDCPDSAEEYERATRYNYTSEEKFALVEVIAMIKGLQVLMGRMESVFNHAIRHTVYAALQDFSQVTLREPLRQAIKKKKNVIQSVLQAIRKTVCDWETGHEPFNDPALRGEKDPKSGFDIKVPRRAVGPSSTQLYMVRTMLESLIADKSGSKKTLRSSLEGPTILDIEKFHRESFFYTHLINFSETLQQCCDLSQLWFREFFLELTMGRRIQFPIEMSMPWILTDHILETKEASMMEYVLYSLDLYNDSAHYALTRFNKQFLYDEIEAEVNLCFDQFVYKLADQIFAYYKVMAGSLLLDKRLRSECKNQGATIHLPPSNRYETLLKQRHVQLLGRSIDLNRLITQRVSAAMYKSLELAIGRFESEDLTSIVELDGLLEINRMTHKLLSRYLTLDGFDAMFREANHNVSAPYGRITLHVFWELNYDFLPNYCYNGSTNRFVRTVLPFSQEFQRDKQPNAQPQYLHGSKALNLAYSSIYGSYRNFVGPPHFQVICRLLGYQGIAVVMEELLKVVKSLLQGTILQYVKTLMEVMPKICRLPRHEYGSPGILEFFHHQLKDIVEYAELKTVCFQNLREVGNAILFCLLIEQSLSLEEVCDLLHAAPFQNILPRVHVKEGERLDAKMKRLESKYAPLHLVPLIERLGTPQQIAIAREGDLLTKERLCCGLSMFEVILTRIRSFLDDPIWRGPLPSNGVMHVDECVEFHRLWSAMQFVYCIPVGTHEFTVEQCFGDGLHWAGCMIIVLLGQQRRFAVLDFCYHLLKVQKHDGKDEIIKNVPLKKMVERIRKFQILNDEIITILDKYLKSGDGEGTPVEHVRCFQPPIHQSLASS
inactive: [1] -0.064 | [2] 0.002 | [3] -0.015 | [4] -0.064 | [5] -0.05 | [6] -0.024 | [7] 0.049 | [8] -0.006 | [9] -0.011 | [10] 0.022 | [11] -0.088 | [12] -0.029 | [13] -0.143 | [14] 0.003 | [15] 0.02 | [16] -0.025 | [17] 0.031 | [18] 0.009 | [19] -0.039 | [20] -0.064

DCAF6 isoform 3 (UniProt Q58WW2)
Sequence of UniProt Q58WW2 (Q58WW2 whole entry, looked up): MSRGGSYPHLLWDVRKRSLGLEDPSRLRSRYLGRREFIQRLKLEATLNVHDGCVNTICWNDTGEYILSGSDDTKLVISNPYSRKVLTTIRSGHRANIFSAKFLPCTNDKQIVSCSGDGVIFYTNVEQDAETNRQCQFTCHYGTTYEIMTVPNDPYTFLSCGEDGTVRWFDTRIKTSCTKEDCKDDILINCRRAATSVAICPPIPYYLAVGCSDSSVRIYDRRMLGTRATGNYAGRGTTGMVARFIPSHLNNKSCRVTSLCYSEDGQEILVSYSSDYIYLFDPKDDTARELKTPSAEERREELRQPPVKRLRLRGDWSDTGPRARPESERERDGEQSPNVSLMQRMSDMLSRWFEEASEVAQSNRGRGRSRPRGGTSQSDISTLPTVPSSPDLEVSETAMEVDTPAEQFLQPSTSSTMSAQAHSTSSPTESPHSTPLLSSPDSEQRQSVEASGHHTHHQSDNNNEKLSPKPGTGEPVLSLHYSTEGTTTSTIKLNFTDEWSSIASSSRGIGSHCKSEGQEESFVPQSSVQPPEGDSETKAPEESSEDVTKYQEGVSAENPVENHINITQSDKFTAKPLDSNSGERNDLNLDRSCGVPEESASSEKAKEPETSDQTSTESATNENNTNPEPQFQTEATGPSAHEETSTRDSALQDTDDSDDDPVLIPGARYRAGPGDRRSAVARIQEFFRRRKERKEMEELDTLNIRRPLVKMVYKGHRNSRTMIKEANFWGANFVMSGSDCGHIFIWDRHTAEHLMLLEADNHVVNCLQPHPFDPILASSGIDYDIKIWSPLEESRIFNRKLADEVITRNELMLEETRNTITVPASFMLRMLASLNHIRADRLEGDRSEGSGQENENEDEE
inactive: [1] -0.071 | [2] 0.009 | [3] 0.009 | [4] 0.02 | [5] 0.008 | [6] -0.013 | [7] -0.016 | [8] 0.031 | [9] 0.027 | [10] 0.017 | [11] 0 | [12] 0.019 | [13] 0.026 | [14] 0.007 | [15] -0.005 | [16] 0.003 | [17] 0.021 | [18] 0.045 | [19] -0.009 | [20] -0.008

CUX1 isoform 2 (UniProt Q13948)
Sequence of UniProt Q13948 (Q13948 whole entry, looked up): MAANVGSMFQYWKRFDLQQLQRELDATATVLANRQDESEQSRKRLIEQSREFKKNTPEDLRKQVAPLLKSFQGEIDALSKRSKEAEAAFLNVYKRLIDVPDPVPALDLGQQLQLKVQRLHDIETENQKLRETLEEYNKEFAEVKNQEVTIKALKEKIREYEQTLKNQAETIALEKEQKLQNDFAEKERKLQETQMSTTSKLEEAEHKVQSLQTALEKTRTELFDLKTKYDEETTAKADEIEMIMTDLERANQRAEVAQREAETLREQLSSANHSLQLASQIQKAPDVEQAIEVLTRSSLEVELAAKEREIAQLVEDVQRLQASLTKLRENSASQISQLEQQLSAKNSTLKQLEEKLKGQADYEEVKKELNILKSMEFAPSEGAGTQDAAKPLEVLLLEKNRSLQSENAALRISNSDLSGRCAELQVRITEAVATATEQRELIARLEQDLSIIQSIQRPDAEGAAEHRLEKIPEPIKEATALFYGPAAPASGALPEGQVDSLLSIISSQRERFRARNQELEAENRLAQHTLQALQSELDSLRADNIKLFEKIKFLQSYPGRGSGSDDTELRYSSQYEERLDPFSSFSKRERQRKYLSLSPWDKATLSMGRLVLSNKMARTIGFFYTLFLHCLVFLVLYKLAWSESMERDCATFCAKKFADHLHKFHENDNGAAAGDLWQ
active: [15] 0.343
inactive: [1] 0.051 | [2] 0.042 | [3] -0.001 | [4] -0.029 | [5] -0.084 | [6] 0.078 | [7] 0.072 | [8] 0.063 | [9] 0.062 | [10] 0.007 | [11] -0.027 | [12] -0.031 | [13] -0.033 | [14] -0.026 | [16] 0.076 | [17] 0.137 | [18] -0.016 | [19] -0.047 | [20] -0.03

EEA1 (UniProt Q15075)
inactive: [1] -0.043 | [2] -0.021 | [3] 0.013 | [4] 0 | [5] 0.061 | [6] 0.004 | [7] -0.015 | [8] 0.028 | [9] 0.007 | [10] 0.041 | [11] 0.013 | [12] -0.014 | [13] 0.006 | [14] -0.014 | [15] -0.023 | [16] 0.004 | [17] -0.001 | [18] 0.015 | [19] 0.006 | [20] -0.043

DNTTIP2 (UniProt Q5QJE6)
inactive: [1] 0.148 | [2] -0.05 | [3] 0.064 | [4] -0.02 | [5] 0.148 | [6] -0.29 | [7] -0.104 | [8] -0.035 | [9] 0.256 | [10] -0.074 | [11] 0.14 | [12] -0.054 | [13] 0.155 | [14] 0.029 | [15] -0.03 | [16] 0.045 | [17] 0.016 | [18] 0.102 | [19] -0.028 | [20] -0.095
